This note sets out measurements from PMC4336329 (PLoS ONE, 2015).

In all, about 310,000 compounds went through this assay and about 14,000 (4.5%) showed an effect of 50% or more. Effects have a minus sign here. This excerpt belongs to a sample that is enriched for strong results.
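Note: peak tail current of the secondary pulse compared with the same well before compound.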

human ether-à-go-go-related gene (hERG) potassium channel, sequence (Q12809 whole entry, looked up): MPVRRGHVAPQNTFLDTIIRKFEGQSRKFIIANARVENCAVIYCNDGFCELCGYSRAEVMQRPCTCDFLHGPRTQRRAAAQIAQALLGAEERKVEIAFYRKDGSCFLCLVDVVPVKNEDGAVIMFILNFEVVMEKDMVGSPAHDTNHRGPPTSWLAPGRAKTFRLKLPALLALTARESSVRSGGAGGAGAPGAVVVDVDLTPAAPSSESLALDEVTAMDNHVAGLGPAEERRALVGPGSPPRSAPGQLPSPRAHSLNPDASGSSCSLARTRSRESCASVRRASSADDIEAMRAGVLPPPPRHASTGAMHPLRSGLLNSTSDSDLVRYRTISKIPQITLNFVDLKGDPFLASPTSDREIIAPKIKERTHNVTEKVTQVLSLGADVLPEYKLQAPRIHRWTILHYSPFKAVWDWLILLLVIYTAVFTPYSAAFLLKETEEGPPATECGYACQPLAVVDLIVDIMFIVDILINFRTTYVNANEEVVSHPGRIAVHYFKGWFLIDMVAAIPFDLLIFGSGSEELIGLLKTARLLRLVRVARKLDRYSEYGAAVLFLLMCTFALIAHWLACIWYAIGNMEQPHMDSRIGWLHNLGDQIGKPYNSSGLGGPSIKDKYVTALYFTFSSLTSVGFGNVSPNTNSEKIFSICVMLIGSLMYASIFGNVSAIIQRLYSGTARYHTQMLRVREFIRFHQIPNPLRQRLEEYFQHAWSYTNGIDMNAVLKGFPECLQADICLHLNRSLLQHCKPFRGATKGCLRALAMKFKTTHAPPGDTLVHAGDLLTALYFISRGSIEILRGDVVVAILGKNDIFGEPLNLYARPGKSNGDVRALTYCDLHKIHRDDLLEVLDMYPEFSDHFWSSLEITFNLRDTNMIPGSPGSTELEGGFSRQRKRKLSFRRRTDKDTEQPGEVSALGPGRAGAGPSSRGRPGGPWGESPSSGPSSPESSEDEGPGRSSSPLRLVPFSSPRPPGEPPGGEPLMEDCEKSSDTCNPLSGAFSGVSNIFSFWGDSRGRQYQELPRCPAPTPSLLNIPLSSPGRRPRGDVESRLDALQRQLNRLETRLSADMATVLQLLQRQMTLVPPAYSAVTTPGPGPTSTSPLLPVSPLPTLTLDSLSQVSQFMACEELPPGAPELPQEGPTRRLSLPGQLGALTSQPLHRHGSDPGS

This assay concerns the target human ether-à-go-go-related gene (hERG) potassium channel (human, UniProt Q12809). The experiment in a line: primary screen, population patch clamp on CHO cells stably expressing hERG; higher = less effect of the substance.
As to `COc1cc(OC)c(C2=NOC(C(=O)Nc3ccc4c(c3)OCO4)C2)cc1Cl` (stereo not drawn), the “hERG current change (%, negative = inhibition) at 10uM” value was 10.7%.
For `CCNC(=S)N1CCN(Cc2ccccc2)CC1.O=C(O)C(=O)O` the value was -59.9%.
`O=C(Nc1ccc(Br)cc1)c1cnccn1`: the “hERG current change (%, negative = inhibition) at 10uM” value was -2.9%.
For `O=C(O)c1ccc(/C=N/Nc2nc(N3CCCCC3)nc(N3CCCCC3)n2)cc1` the value was 18.4%; for `O=C(NNC(=O)C1CCC1)c1cccc(Cl)c1`, -5.52%.
For `O=C(Nc1cc2c3c(c1)CC(=O)N3CCC2)c1ccccc1F` the value was 0.297%; for `Cc1ccc(-n2ncc3c2CC(C)(C)CC3NC(=O)CCc2c(C)noc2C)cc1` (stereo not drawn), -32.3%.
`Cc1cccc(C2=NOC(=O)/C2=C\c2ccccc2F)c1`: the “hERG current change (%, negative = inhibition) at 10uM” value is 9.48%.
For `O=C(Nc1ccc2c(c1)OCCO2)C1CCN(C(=O)c2ccc(Cl)cc2)CC1` the value was -12.5%.
For `COc1ccc(-c2csc(NC(=O)c3c(OC)cccc3OC)n2)cc1` the value was 7.77%.
For `Cc1c(C(=O)N2CCCCC2)c(S(=O)(=O)Nc2cccc(Br)c2)c(C)n1C` the value was -4.02%.
For `COC(=O)c1ccc(Oc2nc(NC(C)C)nc(N(C)C)n2)cc1`, the “hERG current change (%, negative = inhibition) at 10uM” value was 12.5%.
Consider `OC(CNCc1ccc(Cl)cc1)(c1ccccc1)c1ccc(F)cc1` (stereo not drawn), for which the “hERG current change (%, negative = inhibition) at 10uM” value is on record as -4.52%.
With `O=C(NCc1ccon1)C1CCC(=O)N(CCc2ccc(Cl)cc2)C1` (stereo not drawn), the “hERG current change (%, negative = inhibition) at 10uM” value is recorded as -37.2%.
The value for `COc1ccccc1C(=O)NC(C)c1ccccc1` (stereo not drawn) was 18.6%; that for `Cc1ccc2c(c1)nnn2C1CCN(CC(=O)NCCc2nc3ccccc3[nH]2)CC1` was -27.9%.
As for `CNc1c([N+](=O)[O-])cnn1-c1ccccn1`, the “hERG current change (%, negative = inhibition) at 10uM” value is listed as -15.5%.
Regarding `CC(C)C(CCNC(=O)CC(Cc1ccccc1)c1ccco1)c1ccco1` (stereo not drawn), the “hERG current change (%, negative = inhibition) at 10uM” value is listed as -20%.
For `CCOC(=O)C1CCCN(C(=O)COc2ccc(N(C)S(=O)(=O)c3ccc(F)cc3)cc2)C1` (stereo not drawn) the value was -66.5%.
For `CCOC(=O)c1sc2nc(CSc3ccccc3)nc(N3CCCN(C)CC3)c2c1C.O=C(O)C(=O)O` the value was -70%; for `Cn1c(CCN2CCCCC2)nc2cc(NS(=O)(=O)c3ccc(Cl)cc3)ccc21`, -73.8%.
For `CC(=O)c1c(C)[nH]c(C(=O)COC(=O)COc2ccccc2F)c1C` the value was -3.3%; for `O=C(Nc1ccccc1)c1ccc[n+](Cc2ccc([N+](=O)[O-])cc2)c1.[Br-]`, -4.25%.
Consider `Cc1ccc(NC(=O)c2nc[nH]c2C(=O)NCCCCCNC(=O)OC(C)(C)C)cc1`, for which the “hERG current change (%, negative = inhibition) at 10uM” value is given as -15.2%.
For `CC(=O)Nc1ccc(NCc2ccc(C)s2)cc1` the value was -3.79%; for `O=C(c1cccc([N+](=O)[O-])c1)N1CCN(C/C=C/c2ccccc2)CC1`, -65.9%.
The value for `COc1ccc(NC(=O)CN(C)C(=O)C(C)Sc2ccccc2)cc1` (stereo not drawn) was 5.43%; that for `Cc1cccc(Nc2nc3c(c(=O)n(C)c(=O)n3C)n2CC(O)CO)c1` (stereo not drawn) was -0.943%; that for `O=C(CN(CCc1ccccc1)S(=O)(=O)c1ccc(Cl)cc1)N/N=C/c1ccccc1C(=O)O` was 14.6%.
For `O=C(COC(=O)c1ccc([N+](=O)[O-])o1)Nc1cccc(S(=O)(=O)N2CCOCC2)c1` the value was -19.4%.
For `FC(F)(F)c1cc(-c2ccc(Cl)cc2)nc2ncnn12`, the “hERG current change (%, negative = inhibition) at 10uM” value is -16.2%.
The value for `COCCNc1nc(-c2ccccc2)nc2ccccc12.Cl` was -32.5%; that for `c1cnc(NCCNc2ncccn2)nc1` was 9.05%.
On to `Cc1ccc(N(C(=O)c2csnn2)C(C(=O)NC2CCCCC2)c2ccncc2)cc1` (stereo not drawn), for which the “hERG current change (%, negative = inhibition) at 10uM” value is -1.71%.
The value for `CC(C)Oc1ccc(CN2CCC(n3nccc3NC(=O)C3CC3)CC2)cc1` was -79.4%; that for `O=C(CCN1CCN(Cc2ccccc2)CC1)Nc1cccc(Cl)c1` was -70.6%; that for `CCOc1ccc(/C=N/NC(=O)C2CC2)cc1OC` was 18.3%.
Consider `Cc1ccc(-n2cc[nH]c2=S)cc1C`, for which the “hERG current change (%, negative = inhibition) at 10uM” value was 22.7%.
For `O=C(NC1CCSc2ccccc21)c1cc(S(=O)(=O)N2CCOCC2)ccc1Cl` (stereo not drawn) the value was -18%; for `O=C(N/C(=C/c1ccc(F)cc1)C(=O)N1CCCCC1)c1ccco1`, -18.7%; for `Cc1ccccc1/C=N\NC(=O)c1ccc(Cn2cccn2)o1`, 4.98%.
The value for `COc1ccc(Nc2nc(N3CCCCC3)c3ccccc3n2)cc1` was -32.9%; that for `COc1ccc(-c2[nH]ncc2CN2CCC(O)(c3ccc(Cl)cc3)CC2)cc1` was -71.8%; that for `CN1C(C(=O)NCCc2cccs2)CC2Cn3c(nc4cc5ccccc5cc43)C21` (stereo not drawn) was -65.9%.
As for `O=C(N/C(=C\c1cccc([N+](=O)[O-])c1)C(=O)N1CCOCC1)c1ccc([N+](=O)[O-])cc1`, the “hERG current change (%, negative = inhibition) at 10uM” value was 12.5%.
